About 4,100 (1.2%) of roughly 330,000 compounds were called active. Roughly 2% stayed inconclusive and do not appear here. The list comes from a sample in which actives are over-represented; it also holds similar structures and randomly drawn compounds. Values without a mark were called inactive. The calls were made as follows: active = max response of -50% or lower; inconclusive = between -30% and -50%; inactive = -30% or higher.
target: Phosphatidylinositol 5-phosphate 4-kinase type-2 alpha (Homo sapiens) (UniProt P48426); assay: qHTS for Inhibitors of phosphatidylinositol 5-phosphate 4-kinase (PI5P4K); conditions: PI5P4Kalpha enzyme, ADP-Glo luminescence, 60 min; active compounds read low; also: value at the top dose of about 77 µM
Sequence (P48426 whole entry, looked up): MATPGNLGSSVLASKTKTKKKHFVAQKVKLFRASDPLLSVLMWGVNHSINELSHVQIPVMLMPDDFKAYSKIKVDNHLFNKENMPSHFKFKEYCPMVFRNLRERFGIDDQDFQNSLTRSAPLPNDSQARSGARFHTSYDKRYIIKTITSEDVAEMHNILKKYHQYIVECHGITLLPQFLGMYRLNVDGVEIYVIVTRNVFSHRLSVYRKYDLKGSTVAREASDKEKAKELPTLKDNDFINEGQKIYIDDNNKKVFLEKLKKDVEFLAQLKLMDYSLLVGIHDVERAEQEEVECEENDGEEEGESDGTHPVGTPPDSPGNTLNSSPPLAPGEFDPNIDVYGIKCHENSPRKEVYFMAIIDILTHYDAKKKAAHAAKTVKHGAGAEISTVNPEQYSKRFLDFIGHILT
Summary of the method: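 Luminescence from ADP-Glo served as readout of PI5P4Kalpha activity in a qHTS format. Reaction: enzyme, substrate, compound, ATP at 5 microM final, 60 min at RT.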
% is scaled to controls: 0 for no effect and ±100 for the full control effect.

Compound	max response
CC(C)Cc1ccc(-c2cc3nc(NCc4cccc(Cl)c4)ccn3n2)cc1	47.1%
Cc1ccccc1C1=NC(C(F)(F)F)(C(F)(F)F)c2c(n(-c3ccc(F)cc3)c(=O)[nH]c2=O)N1	-8.19%
CCOC(=O)[C@]12CCCC=C1N(CCC1=CCCCC1)C(=O)[C@H](CC(=O)N1CCN(C(=O)c3ccco3)CC1)C2	-6.59%
Cc1nc(Cl)c(C#N)c2c1CCCC2	-4.68%
CCCCNC(=O)C[C@@H]1C[C@@]2(C(=O)OCC)CCC=C2N(Cc2cccc3ccccc23)C1=O	3.26%
CC(=O)Nc1cccc(Nc2ccc(C#N)cc2)c1	1.81%
NC(=O)CSc1nnc(NC(=O)c2ccc3ccccc3c2)s1	-9.56%
O=C(Cc1cccs1)N(CC1CCCO1)C1(C(=O)NC2CCCCC2)CCCCC1 (stereo not given)	-55.8% (active)
COc1ccc(S(=O)(=O)N(C)CC(=O)N2CCCC2)cc1Cl	-1.95%
COc1cc(/C=N/NC(=O)c2ccc(N3CCCC3=O)cc2)ccc1O	0.256%
CC(C)Cn1c(SCC(=O)Nc2ccc(Cl)cc2F)nc(O)cc1=O	3.57%
C[C@@H]1CN([C@H](C)CO)C(=O)CCCn2cc(nn2)CO[C@H]1CN(C)S(C)(=O)=O	6.16%
COC(=O)[C@]12CCCCC=C1N(CCC1=CCCCC1)C(=O)[C@H](CC(=O)NCC1CCCCC1)C2	7.3%
CCOc1ccc2[nH]c(=S)sc2c1	-59.6% (active)
OC(c1ccccc1)(c1ccccc1)C1CCN(CCCOc2ccccc2)CC1	-3.47%
C=CCC[C@H](CCCCC)OC(=O)/C=C/[C@H](O)[C@@H](O)C[C@@H](O)CC=C	17.1%
CCOC(=O)c1sc(=S)n2c1[nH]c(=O)c1ccc(C(=O)OC)cc12	-52.6% (active)
CC(=O)c1cccc(-c2cnc3c(NC=O)cc(-c4ccc(N5CCN(C)CC5)cc4)cn23)c1	-0.912%
CCC(=O)N1CCC(C)(C(=O)Nc2cc(OC)c(OC)c(OC)c2)C1 (stereo not given)	10.8%
COc1cc(/C=C2\C(=N)N3N=C(CC(=O)N4CCOCC4)SC3=NC2=O)cc(OC)c1OC	1.99%
O=C(CNC(=O)C1COc2ccccc2O1)N/N=C/c1cc(Br)c(O)c(Br)c1 (stereo not given)	-78.5% (active)
OC[C@@H]1CN(Cc2ccc3c(c2)OCO3)C[C@H](n2cnc3c(NCc4ccco4)ncnc32)O1	-4.15%
COc1ccc(Cc2nnc(NS(=O)(=O)Cc3ccccc3)s2)cc1	-3.92%
O=c1[nH]c2ccccc2n2c(-c3ccccc3)nnc12	-92.9% (active)
COc1ccc(Br)cc1/C=N/Nc1ccc(S(=O)(=O)Nc2ccccc2C(=O)O)cc1[N+](=O)[O-]	-15.6%
CCC(c1nnnn1Cc1ccco1)N(CCc1ccccc1)Cc1cc2ccc(OC)cc2[nH]c1=O (stereo not given)	-64.1% (active)
COCCNc1ncnc2c1ncn2[C@H]1CN(Cc2ccc(OC)cc2)C[C@@H](CO)O1	2.79%

Compound	max response
CC(=O)c1cccc(-c2cnc3c(NC=O)cc(-c4cccc(C(=O)N(C)C)c4)cn23)c1	-9.37%
CCOC(=O)/C=c1\s/c(=C\c2ccccc2OC)c(=O)n1CC(=O)N1CCOCC1	-6.89%
NC(c1csc(NC(=O)Nc2cccc(C(F)(F)F)c2)n1)C1CCCCC1 (stereo not given)	10.5%
CCNC(=O)c1cc2c(c(-c3cccc(-c4cncnc4)c3)n1)[C@H](CCO)N(C(C)=O)C2	1.34%
O=C(Nc1ccc(S(=O)(=O)Nc2nccs2)cc1)c1cc(-c2ccncc2)nc2ccccc12	-67.1% (active)
COc1ccc(C(=O)N2CCCCC2c2cc(C(=O)Nc3ccc(F)c(Cl)c3)no2)cc1 (stereo not given)	-6.25%
CCOC(=O)/C(N=Nc1cc(C(=O)O)cc(C(=O)O)c1)=C(\O)CCl	-52.4% (active)
O=C(c1ccc(CS(=O)Cc2ccccc2Cl)o1)N1CCN(c2ccccc2)CC1 (stereo not given)	-2.59%
COc1cccc(-c2cc(NC(C)=O)c3ncc(-c4cccc(C(C)=O)c4)n3c2)c1	-0.237%
CC1(C(=O)Nc2cccc3c2CCCC3)CCN1C(=O)C1(c2ccccc2)CC1 (stereo not given)	20.1%
CCOc1cc(/C=N/NC(=O)c2cc(-c3ccccc3)nc3ccccc23)ccc1O	1.21%
O=C1CCCC(O)=C1N=Nc1ccc(S(=O)(=O)N2CCOCC2)cc1	-20.1%
CCCCCCn1c(=O)n2n(c1=O)C[C@]1(OC(=O)NCc3ccc(OC)c(OC)c3)CN(S(=O)(=O)c3ccc(C)cc3)C[C@]1(O)C2	3.29%
CCCc1c(-c2ccccc2F)ncn1Cc1ccccc1OC	4%
O=C(NCc1ccc(F)cc1)c1cc(C2CCCCN2C(=O)c2ccccn2)on1 (stereo not given)	-11.1%
Cc1cc2nc(-c3ccc(Cl)cc3)c(Cc3cccc(F)c3)n2c(C)c1Br	-6.22%
CC(=O)N1Cc2cc(C(=O)NCc3cccc(F)c3)nc(-c3cccc(C4=CCCCC4)c3)c2[C@H]1CCO	12.2%
CC(C)c1cc(Cn2c3ccccc3c(=O)n2C(C)Cn2cc(C3CC3)nn2)on1 (stereo not given)	-4.48%
CCCNC(=O)C1(C)CCCN(Cc2cccc(C(F)(F)F)c2)C1 (stereo not given)	-5.32%
CC1(C(=O)Nc2cccc(Oc3ccccc3)c2)CCN1Cc1ccccc1Cl (stereo not given)	19%
Fc1cccc(Cc2c(-c3cccc(Cl)c3)nc3ccc(Br)cn23)c1	-13.9%
C/C(=N\NC(=O)c1ccc(NS(=O)(=O)c2cccs2)cc1)c1ccc2ccccc2c1	-63% (active)
Nc1ccc2[nH]c(=S)sc2c1	-73.9% (active)
CCC(C)CN1C(=O)CSCC1(C)C(=O)NCc1ccccc1 (stereo not given)	-2.56%
CC1Cc2[nH][nH]c(=O)c2C(C2CCCC2)O1 (stereo not given)	0.644%
CCOC(=O)c1c(NC(=S)NC(=O)/C=C/c2cccs2)sc(C)c1C	-4.36%
CCc1c(N=O)c(-c2ccccc2)n(O)[n+]1[O-]	-5.54%

Compound	max response
O=C(COC(=O)c1ccccc1O)NCc1ccco1	-51.6% (active)
COCCNC(=O)Nc1ccc2nc(-c3ccco3)c(-c3ccco3)nc2c1	-88.9% (active)
Cc1noc(C)c1-c1ccc(C(=O)NCc2ccncc2)c2occc12	1.04%
COc1ccc(-c2cc3c(c4c2ccn4C)C2CCC3C2)cn1 (stereo not given)	19.1%
COc1ccc(C(=O)N2CCC(C(=O)Nc3ccc(C)cc3)CC2)cc1	-67.6% (active)
CCc1nc2c(OCCOc3ccccc3)cccn2c1N(C)C(=O)c1cccs1	-2.92%
CCCCn1nnnc1C(c1ccccc1)N1CCN(c2ccccc2OC)CC1 (stereo not given)	1.03%
O=C(Nc1cccc2ccccc12)c1[nH]c(-c2ccccc2)c2c1C(=O)N(C1CC1)C2=O	-0.344%
CCOC(=O)CSc1nccc(N(C)C)c1C#N	-3.71%
COC(=O)c1ccc2nc(-c3ccc(OC)c(OC)c3)c(Cc3ccccc3)n2c1	-1.07%
O=C(NC1CCCCC1)C(c1cc2ccccc2o1)n1c(=O)c(-c2ccco2)nc2ccccc21 (stereo not given)	-75.5% (active)
CC1(C)OC(=O)C2=C(C[C@@H](C3CCCC3)O[C@@H]2c2ccc(Cl)cc2)O1	3.13%
CN1OC[C@@H]2CN(C(=O)c3cccnc3)[C@H](c3ccc(N4CCCCC4)cc3)C[C@@H]21	-1.25%
CC(=O)c1cccc(-c2cnc3c(NC=O)cc(-c4ccc(N(C)C)cc4)cn23)c1	-17.5%
COc1ccc(OCc2n[nH]c(=S)n2N)cc1	-58.2% (active)
O=C(/C=C/[C@H]1O[C@@H](n2ccc(=O)[nH]c2=O)[C@H](O)[C@@H]1O)NCc1ccccn1	2%
Cc1cc(C(=O)N/N=C/c2ccc(O)c([N+](=O)[O-])c2)c(C)n1-c1ccc(F)cc1	-71% (active)
COc1ccc(NC(=O)CCC(=O)Nc2nnc(C3CCCCC3)s2)cc1	0.477%
OC(c1ccc(Cl)c(F)c1)c1ncc(-c2ccccc2Cl)[nH]1 (stereo not given)	10.9%
CN1OC[C@@H]2CN(S(=O)(=O)c3cccc(C(F)(F)F)c3)[C@H](c3ccc(-c4cc5ccccc5o4)cc3)C[C@@H]21	4.81%
COC(=O)c1ccc2nc(-c3ccc(F)cc3)c(Cc3ccc(C)cc3)n2c1	0.932%
COc1ccc(NC(=O)C2Cc3c(-c4ccc5c(c4)OCO5)ccnc3O2)cn1 (stereo not given)	-13.8%
Cc1cc(O)c(Sc2ccccc2)c(=O)o1	5.88%
CC(C)CNC(=O)C1(C)CCCN1C(=O)CSc1ccccc1 (stereo not given)	-2.54%
CC(=O)Nc1cc(-c2ccc(N3CCN(C)CC3)cc2)cn2c(-c3cccc(C(=O)N(C)C)c3)cnc12	4.25%
COc1ccc(/C=N/NC(=O)c2ccc3c(c2)OCCO3)c(OC)c1	3.95%

— PubChem BioAssay AID652105 (National Center for Advancing Translational Sciences (NCATS), 2013)
